Bioassay records as filed in PubChem.
CYP2C19 act = human CYP2C19 activators, primary screen, biochemical, luminescence; Cytochrome P450 2C19 (Homo sapiens), P33261; recombinant CYP2C19, luciferin-H EGE luminescence; hits give high values; 0 = fully inhibited enzyme, 1 = untreated enzyme; activation factor at 5 µM; 96,000 tested, under 10 active; AID 1025, 2008;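 active means activation factor of at least 2 at 5 µM in the primary screen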;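 further: 0 = wells with 2.5 mM tranylcypromine and 1 = vehicle-only wells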
MRP1 act = H69AR viability gain despite doxorubicin, primary screen, MRP-1 activator project, H69AR cells, CellTiter-Glo. viability increase, % at 10 µM. viability rescue. 140,000 compounds, 0.61% hits. AID 799, 2007;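 active means viability gain under doxorubicin at or above a set limit, the compound median plus 3 SD, cut at about 4.7% in these data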;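 further: MRP-1 overexpressing cells given doxorubicin 25 µM after compound pretreatment; 18-22 h compound pretreatment then 72 h with doxorubicin before readout; 0% = doxorubicin-only wells and 100% = vehicle-treated cells without doxorubicin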
MRP reversal = reversal of MRP1-mediated doxorubicin resistance, primary screen, H69AR cells, doxorubicin co-treatment | differential viability (reversal), % at 10 µM | 85,000 compounds, 0.04% hits | H69AR cells + 2 uM doxorubicin, CellTiter-Glo, 72 h | AID 602, 2007;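 active means viability drop by adding the cancer drug above about 55%, with treated viability meeting a 40% cutoff, limit read from the data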;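 further: viability without doxorubicin minus viability with 2 µM doxorubicin for each compound; larger differential means the compound sensitizes cells more to doxorubicin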
CYP2C19 inhib = blockers of cytochrome P450 2C19 activity – biochemical, luminescence, ADME assay, primary screen | P33261 | CYP2C19 Supersomes, luciferin-H EGE luminescence, 30 min | inhibition, % at 5 µM | 96,000 compounds, 21% hits | AID 778, 2007;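 active means CYP2C19 inhibition above a set limit at 5 µM in the primary screen, cut at about 50% in these data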;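 further: plate controls were negative control wells for no effect and 2.5 mM tranylcypromine positive control for full effect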
CYP2C9 activ = human CYP2C9 activators, primary screen, biochemical, luminescence | 96,000 compounds, 1.4% hits | recombinant CYP2C9, luciferin-H conversion; hits give high values; factor 1 = untreated enzyme, 0 = blocked | Cytochrome P450 2C9 (Homo sapiens), P11712 | activation factor at 5 µM;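 active means activation factor of 2 or more for CYP2C9 at a 5 µM dose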;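 further: 0 = sulfaphenazole-blocked wells and 1 = vehicle-only wells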
Target sequence (P11712 whole entry, looked up): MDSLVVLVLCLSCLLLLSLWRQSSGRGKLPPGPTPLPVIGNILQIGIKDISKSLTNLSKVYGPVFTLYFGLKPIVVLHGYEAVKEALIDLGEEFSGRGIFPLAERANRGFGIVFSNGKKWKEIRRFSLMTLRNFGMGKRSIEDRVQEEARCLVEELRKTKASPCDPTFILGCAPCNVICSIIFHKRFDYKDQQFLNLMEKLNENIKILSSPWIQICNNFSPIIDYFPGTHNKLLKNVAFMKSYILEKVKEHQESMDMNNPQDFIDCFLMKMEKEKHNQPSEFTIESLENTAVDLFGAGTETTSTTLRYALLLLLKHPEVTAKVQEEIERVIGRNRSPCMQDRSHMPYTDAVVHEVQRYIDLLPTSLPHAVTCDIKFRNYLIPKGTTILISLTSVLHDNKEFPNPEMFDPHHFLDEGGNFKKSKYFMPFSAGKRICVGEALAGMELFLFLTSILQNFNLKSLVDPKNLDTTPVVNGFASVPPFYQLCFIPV
CYP2C9 inh = blockers of cytochrome P450 2C9 activity – biochemical, luminescence, ADME assay, primary screen | CYP2C9 Supersomes, luciferin-H conversion | inhibition, % at 5 µM | P11712 | 96,000 compounds, 20% hits | AID 777, 2007;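 active means blocking of liver enzyme CYP2C9 beyond about 50% at 5 µM, limit read from the data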
Active calls of the source: *; / = no result given. Shown are actives, neighbours in structure and some others; about 21% of the full set was active somewhere.

SMILES	CYP2C19 act	MRP1 act	MRP reversal	CYP2C19 inhib	CYP2C9 activ	CYP2C9 inh
O=C(O)c1ccccc1NS(=O)(=O)c1ccccc1C(F)(F)F	1	-1	28	4	0.3	66*
O=C1CC(c2ccccc2)CC(O)=C1C=NC1CCCCCC1 (stereo not given)	0.6	0	/	37	0.7	25
Cc1ccc(-c2cc(N)n(Cc3ccc(Cl)cc3)n2)cc1	0.2	-2	/	83*	0.4	62*
COc1cc(C)c(S(=O)(=O)NCc2cccs2)cc1C	0	-2	19	99*	0.3	66*
COC(=O)c1ccc2c(=O)n(Cc3ccco3)c(SCC(=O)Nc3ccc(C)c(Cl)c3)nc2c1	0.9	-2	-4	12	0.2	77*
O=C(O)Cn1nnnc1SCC(=O)Nc1ccc(OC(F)(F)F)cc1	1.2	-2	-13	-18	1.1	-14
Cn1c(=O)n(C)c2cc(NC(=O)CSc3nnc(-c4ccccc4O)n3-c3ccccc3)ccc21	0.9	-1	-21	6	0.8	25
COc1ccc(OC)c(C(=O)c2nc3c(n2O)CCCCC3)c1	0.7	-2	-1	34	0.5	51*
COc1cccc(C(=O)NC(=S)NCc2ccco2)c1	/	-3	/	/	/	/
NC1=NC(c2cn(-c3ccccc3)nc2-c2cccs2)n2c(nc3ccccc32)N1 (stereo not given)	1.2	-1	1	-16	1	-3
COc1ccccc1N1C(=O)C2C3C=CC(C3)C2C1=O (stereo not given)	0.7	-2	/	27	0.9	9
COc1ccc(S(=O)(=O)Cc2ccc(C(=O)N3CCN(c4cccc(C)c4)C(C)C3)o2)cc1 (stereo not given)	0.4	-1	-46	58*	0.1	90*
COc1ccc(S(=O)(=O)N2CCN(c3ccc4nnc(-c5ccc(F)cc5)n4n3)CC2)cc1	0.1	-5	23	90*	0	97*
C1=C(c2ccccc2)Nc2nnnn2C1c1cccs1 (stereo not given)	0.7	-5	3	29	0.7	28
CC(C)Oc1cccc(-c2cc(C(=O)N3CCN(S(C)(=O)=O)CC3)c3ccccc3n2)c1	1.1	-3	-9	-5	0.9	12
Cc1cc(C)n2ncc(C(=O)NCc3ccccc3)c2n1	0.8	-1	-1	17	1	-2
O=S(=O)(c1ccccc1)N1N=C(c2cccs2)CC1c1ccc(Br)cc1 (stereo not given)	0.8	-2	/	21	0.5	52*
O=C(NCCNC(=O)c1ccc(Br)o1)c1ccc(Br)o1	0.8	0	-4	22	0.9	14
Cc1cc(C)n2nc(SC3CCCCN(C(=O)c4ccc(F)cc4)C3=O)nc2n1 (stereo not given)	1	-3	10	-2	0.9	8
N#Cc1c(SCc2nc3ccccc3[nH]2)nc2c(c1C(F)(F)F)CCC2	/	/	3	/	/	/
COc1ccc(C2Nc3ccccc3C(=O)N2c2ccc(C)cc2)cc1Cn1nc(C)c([N+](=O)[O-])c1C (stereo not given)	0.5	-2	/	53*	0.1	92*
Cc1ccc2c(c1)N(CC(=O)NC1CCCCC1C)C(=O)CO2 (stereo not given)	0.6	-1	9	43	1.1	-12
COc1ccc(-c2cc(N)n(S(=O)(=O)c3ccc(F)cc3)n2)cc1OC	0.3	0	-3	70*	0	95*
CCCc1ccc(-c2cc(C(=O)N/N=C/c3ccc([N+](=O)[O-])o3)c3ccccc3n2)cc1	0.5	-2	/	51*	0	96*
Cc1nn(-c2ccc(F)cc2)c(Cl)c1/C=C1\C(=O)Nc2ccccc21	/	-5	/	/	/	/
SMILES	CYP2C19 act	MRP1 act	MRP reversal	CYP2C19 inhib	CYP2C9 activ	CYP2C9 inh
COCCCNC(=O)Cn1nnc(-c2ccc(NC(=O)c3ccccc3F)cc2)n1	/	1	8	/	/	/
COc1ccc(OC)c(S(=O)(=O)N2CCN(c3ccccn3)CC2)c1	0.2	-4	19	83*	0.2	77*
OCCNC(=S)NCCc1ccccc1	/	-2	/	/	/	/
Cc1cccc(OCC2=N/C(=C\N(C)C)C(=O)O2)c1	0.3	-1	0	67*	0.8	17
COC(=O)C1=C(C)N(C2CCCCC2)C(=O)C1	0.4	-3	6	55*	1	1
COC(C(=O)Nc1ccc(S(=O)(=O)Nc2cccc3ccccc23)cc1)c1ccccc1 (stereo not given)	/	-1	/	/	/	/
COc1ccc(Oc2nc(SC)nc3ccccc23)cc1	1	0	/	1	1.1	-6
CC[N+](C)(C)c1cccc(O)c1	/	-1	4	/	/	/
Cc1ccc(SCc2[nH]nc3c2C2(C(=O)Nc4ccc(F)cc42)C(C#N)=C(N)O3)cc1 (stereo not given)	0.8	1	-5	19	0.7	34
CS(=O)(=O)N(Cc1ccc(Cl)cc1)c1ccc(C(=O)N2CCN(c3ccccc3)CC2)cc1	0.1	1	-9	91*	0	98*
Cc1cccc(NC(=O)CC2SC(=O)N(c3ccccc3)C2=O)c1 (stereo not given)	1	8.9*	-1	4	0.7	30
CC(=O)Nc1ccc(S(=O)(=O)N2C3CCCC2CC(NC(=O)C2CCCCC2)C3)cc1 (stereo not given)	0.9	-2	8	14	0.7	27
CC(=O)N1[C@H](C)C=C[C@]1(Cc1ccccc1)C(=O)O	/	0	/	/	/	/
CCN(Cc1nc2cc(OC)c(OC)cc2c(=O)[nH]1)C(=O)c1ccc(S(=O)(=O)N(C)C)cc1	0.7	-2	-1	30	0.5	54*
COc1cccc(-c2nnc(SCC(=O)OC(C)C)n2Cc2ccco2)c1	0.2	-3	10	80*	0.1	85*
COC(=O)/C=C/C(=O)Nc1cccc(C(F)(F)F)c1	/	0	/	/	/	/
CCCCCOc1ccc(N2C(=O)CC(N(O)c3ccccc3)C2=O)cc1 (stereo not given)	1.1	-3	-7	-11	1	-1
COc1ccc(CN(C)CC(=O)Nc2ccc(Cl)cc2C(F)(F)F)c(OC)c1	/	-4	/	/	/	/
CCN(CC)S(=O)(=O)c1ccc(C(=O)NCCc2cc3c(OC)ccc(OC)c3[nH]c2=O)cc1	0.7	-3	-12	34	0.2	85*
COc1cc2cc(CN(CCO)S(=O)(=O)c3ccccc3)c(=O)[nH]c2cc1OC	0.9	-1	-9	6	0.9	12
CCOc1ccc(-c2cn(CCC#N)cn2)cc1	0.3	-2	-18	65*	0.6	41
N#Cc1cc(C#N)c(N2CCN(c3ccccn3)CC2)nc1N	0.3	2	/	65*	0.6	44
CCCCN(CCCC)S(=O)(=O)c1ccc(NC(=O)c2cccs2)cc1	0.4	-3	-7	60*	0.1	91*
O=C(OCc1ccccn1)c1ccc(COc2ccccc2Cl)o1	0.4	0	17	61*	0.7	26
Cc1cccc(C)c1NC(=O)Cn1c(=O)n(CCCC(=O)NCc2ccco2)c(=O)c2sccc21	0.9	-4	2	14	0.2	78*
